Laboratory results taken from PubChem BioAssay (NCATS).
Inconclusive results are not listed. Active and inactive are the calls of the source. Unless noted, calls come from the whole dose curve; as a rule, active = well fitted curve in either direction with a large enough effect (not every such curve was filed as active); inconclusive = small, poorly fitted or top-dose-only effect, or another doubt; inactive = flat fitted curve, though single readings scatter.

Key:
[1] = molecular target: Lysosomal acid glucosylceramidase (Homo sapiens) (UniProt P04062); test: Glucocerebrosidase-p2 (AID 348; in the data active = potency below about 10 µM; note: potency is the fitted concentration of half-maximal effect); settings: purified GBA, blue fluorogenic substrate, 40 min
Procedure, shortened: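 Normal human glucocerebrosidase (0.2 nM) with blue fluorogenic substrate (80 uM final) in citrate/phosphate pH 5.9 with 10mM sodium taurocholate, 0.01% tween-20; 40 min RT, NaOH/glycine stop; fluorescence Ex 365/Em 440; AC50 from a titration from 0.6 nM upwards.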

[2] = AP1 Signaling Pathway (AID 357); settings: ME-180 AP-1-bla reporter, EGF-induced, beta-lactamase ratio, 5 h; at 7.69 µM (top of the series) unless noted;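 note: ME-180 reporter cells stimulated with EGF at its EC50 level; % is set by controls: 0 for no effect and ±100 for the full control effect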
Procedure, shortened: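 Titration-series screen for positive or negative modulators of EC50 EGF-induced signaling in ME-180 cells carrying an AP-1-driven beta-lactamase reporter. After 5 hours at 37 degrees Celsius, CCF4 460nm/530nm emission ratio gave %Activity; AC50 values derived.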

[3] = molecular target: Cytochrome P450 1A2 (Homo sapiens) (UniProt P05177); test: p450-cyp1a2 (AID 410; calls by dose curve; note: potency is the fitted concentration of half-maximal effect;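 for activity change, negative = inhibition: -100% = full effect of reference inhibitor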); settings: recombinant CYP1A2, luciferin-ME demethylation, luminescence; series mostly up to 57 µM
Procedure, shortened: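 20nM CYP1A2, 100uM Luciferin-ME (=Km), 100mM KPO4; cpd 10 min RT; +NADPH regen, 60 min RT; stop/detect 20 min; luminescence. Normalized to furafylline 57 uM = full inhibition.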

[4] = Stat Signaling Pathway (AID 446); settings: ME-180 (cervical carcinoma) SIE beta-lactamase reporter, IL-6 stimulated, 5 h; at 7.69 µM (top of the series) unless noted;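 note: ME-180 cervical cancer cells given 40 pM IL-6 alongside compound; SIE-controlled beta-lactamase reporter measured as 460/530 nm FRET emission ratio; % is set by controls: 0 for no effect and ±100 for the full control effect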
Procedure, shortened: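 FRET read-out (405 nm excitation, 460/530 nm emission) of a beta-lactamase reporter under a STAT-inducible element in ME-180 cervical carcinoma cells. Cells with compound receive 40 pM IL-6 for 5 h. Values are normalised to AC90 stimulation and AC90 JAK-inhibitor controls.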

[5] = molecular target: Glucocorticoid receptor (Homo sapiens) (UniProt P04150); test: GR-EFC Redistribution (AID 451; calls by dose curve; note: potency is the fitted concentration of half-maximal effect); settings: CHO-K1 GR-EFC translocation, beta-gal luminescence, 2 h
Procedure, shortened: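 CHO-K1 cells expressing nuclear EA and GR-ED fragments of b-gal; compounds titrated up to 46 uM final, 2 h at 37 C. GR nuclear translocation read as complemented b-gal luminescence after 1 h RT detection.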

[6] = molecular target: Mitogen-activated protein kinase 10 (Mus musculus) (UniProt Q61831); test: JNK3 AlphaScreen Assay (AID 530); settings: JNK3 lysate, c-Jun phosphorylation; series mostly up to 57.1 µM;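 note: kinase came from lysate of stimulated human HepG2 cells; signal reports phosphorylation of biotinylated GST-cJun 1-79 at Ser73 with 10 µM ATP; % is set by controls: 0 for no effect and ±100 for the full control effect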
Procedure, shortened: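 HepG2 lysate (IL-1b/TNFa pre-activated) + biotin-GST-cJun 1-79 + anti-pSer73 cJun; cpd titration, 15 min RT; ATP 10 uM start; Tris pH 7.6, MgCl2, DTT, vanadate; beads in EDTA buffer; AlphaScreen.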

[7] = molecular target: 3',5'-cyclic-AMP phosphodiesterase 4B (Homo sapiens) (UniProt Q07343); test: qHTS Assay for Inhibitors of PDE-IV (AID 607; active = well fitted activation curve with a large enough effect in the main read-out, with a control signal flat, not every such curve was filed as active; note: % of control where 0% means no effect); settings: HEK293 ACTOne CNG channel cells, membrane potential fluorescence; series mostly up to 22.9 µM
Procedure, shortened: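 Cell-based read-out of cAMP via a modified cyclic nucleotide-gated channel and membrane potential dye (535/590 nm) in HEK293 cells expressing PDE4 endogenously. Compounds tested up to 22.9 uM final; 100 uM RO 20-1724 reference.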

[8] = molecular target: Cytochrome P450 2C9 (Homo sapiens) (UniProt P11712); test: qHTS Assay for Inhibitors and Substrates of Cytochrome P450 2C9 (AID 883; active = well fitted inhibition curve with a large enough effect; note: potency is the fitted concentration of half-maximal effect; nearly all actives have a fitted effect of over 60% in size); settings: recombinant CYP2C9, luciferin-H luminescence, 60 min; series mostly up to 57.1 µM
Procedure, shortened: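 10nM CYP2C9 + 100uM Luciferin-H (=KM), 25mM KPO4; cpd 10 min 37C; NADPH regen, 60 min 37C; stop/detect with P450 Glo-Buffer 20 min; luminescence. Norm. to 57uM sulphaphenazole as full inhibition.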

[9] = molecular target: Cytochrome P450 3A4 (Homo sapiens) (UniProt P08684); test: qHTS Assay for Inhibitors and Substrates of Cytochrome P450 3A4 (AID 884; active = well fitted inhibition curve with a large enough effect; note: % is set by controls: 0 for no effect and ±100 for the full control effect; nearly all actives have a fitted effect of over 50% in size); settings: recombinant CYP3A4, Luciferin-PPXE luminescence; series mostly up to 57.1 µM
Procedure, shortened: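 Luminescent readout of luciferin produced by CYP3A4 (20 nM) dealkylation of Luciferin-PPXE, 25 uM (its KM). NADPH-driven reaction ran 60 min at RT after 10 min compound preincubation; data scaled to 57 uM ketoconazole as 100% inhibition.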

[10] = molecular target: Cytochrome P450 2D6 (Homo sapiens) (UniProt P10635); test: qHTS Assay for Inhibitors and Substrates of Cytochrome P450 2D6 (AID 891; active = well fitted inhibition curve with a large enough effect;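 note: luciferin methyl ether substrate demethylated by CYP2D6 with NADPH regeneration; % is set by controls: 0 for no effect and ±100 for the full control effect; nearly all actives have a fitted effect of over 60% in size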); settings: recombinant CYP2D6, luciferin-ME EGE luminescence; series mostly up to 57.1 µM
Procedure, shortened: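 Luminescent read-out of luciferin formed by 5 nM human CYP2D6 demethylating 30 uM Luciferin-ME EGE (Km level) over 60 min at room temperature after NADPH regeneration addition. Data normalized to full inhibition by 1.43 uM quinidine.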

[11] = qHTS Assay for Lipid Storage Modulators (AID 1519; calls by dose curve); settings: Drosophila S3 cells, BODIPY lipid droplet/cell ratio, laser cytometry, cells loaded with oleic acid; for activity change, negative = inhibition: at 57.5 µM (top of the series)
Procedure, shortened: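 Cells seeded at 5,000 per well were treated with compounds over a concentration series and loaded with oleic acid (400 uM, as added). Lipid droplet fluorescence (488 nm excitation, 500-530 nm channel) was read by laser-scanning cytometry and normalized to 20 uM Triacsin C.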

[12] = Primary qHTS for small molecule stabilizers of the endoplasmic reticulum resident proteome: Secreted ER Calcium Modulated Protein (SERCaMP) assay (AID 1508630; active = well fitted inhibition curve with a large enough effect; note: % is set by controls: 0 for no effect and ±100 for the full control effect); settings: SH-SY5Y GLuc-SERCaMP (Gaussia luciferase released on ER calcium loss) secretion, thapsigargin, luminescence; series mostly up to 38.4 µM
Procedure, shortened: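 The SH-SY5Y reporter protocol was run at 3 concentrations up to 38.3 uM (primary) or 11 concentrations (follow-up): 16 h compound, 100 nM thapsigargin for 4 h, then extracellular luciferase luminescence.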

[13] = measured here: cell count channel max response
[14] = measured here: lipid channel max response

Chain of 3',5'-cyclic-AMP phosphodiesterase 4B (Homo sapiens) (Q07343 whole entry, looked up): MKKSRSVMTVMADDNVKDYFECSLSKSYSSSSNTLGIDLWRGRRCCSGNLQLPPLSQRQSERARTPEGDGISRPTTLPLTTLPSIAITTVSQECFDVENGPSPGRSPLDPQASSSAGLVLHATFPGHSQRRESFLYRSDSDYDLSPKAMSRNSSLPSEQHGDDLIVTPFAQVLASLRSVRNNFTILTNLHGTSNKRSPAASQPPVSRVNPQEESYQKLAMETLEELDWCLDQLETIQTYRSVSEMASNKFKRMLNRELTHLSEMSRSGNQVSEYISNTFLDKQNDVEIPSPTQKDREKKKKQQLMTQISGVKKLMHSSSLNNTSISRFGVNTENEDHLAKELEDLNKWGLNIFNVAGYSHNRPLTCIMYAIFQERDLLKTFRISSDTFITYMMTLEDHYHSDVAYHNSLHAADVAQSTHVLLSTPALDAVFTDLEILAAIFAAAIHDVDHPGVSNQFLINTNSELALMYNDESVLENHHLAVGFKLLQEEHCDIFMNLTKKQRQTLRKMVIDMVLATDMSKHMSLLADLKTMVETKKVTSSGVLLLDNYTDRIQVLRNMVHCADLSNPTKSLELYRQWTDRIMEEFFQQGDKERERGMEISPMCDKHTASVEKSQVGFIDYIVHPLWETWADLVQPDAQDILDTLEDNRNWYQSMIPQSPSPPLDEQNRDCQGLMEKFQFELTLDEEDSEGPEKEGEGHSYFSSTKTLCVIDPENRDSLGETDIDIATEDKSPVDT
Chain of Glucocorticoid receptor (Homo sapiens) (P04150 whole entry, looked up, the tested form may be a part): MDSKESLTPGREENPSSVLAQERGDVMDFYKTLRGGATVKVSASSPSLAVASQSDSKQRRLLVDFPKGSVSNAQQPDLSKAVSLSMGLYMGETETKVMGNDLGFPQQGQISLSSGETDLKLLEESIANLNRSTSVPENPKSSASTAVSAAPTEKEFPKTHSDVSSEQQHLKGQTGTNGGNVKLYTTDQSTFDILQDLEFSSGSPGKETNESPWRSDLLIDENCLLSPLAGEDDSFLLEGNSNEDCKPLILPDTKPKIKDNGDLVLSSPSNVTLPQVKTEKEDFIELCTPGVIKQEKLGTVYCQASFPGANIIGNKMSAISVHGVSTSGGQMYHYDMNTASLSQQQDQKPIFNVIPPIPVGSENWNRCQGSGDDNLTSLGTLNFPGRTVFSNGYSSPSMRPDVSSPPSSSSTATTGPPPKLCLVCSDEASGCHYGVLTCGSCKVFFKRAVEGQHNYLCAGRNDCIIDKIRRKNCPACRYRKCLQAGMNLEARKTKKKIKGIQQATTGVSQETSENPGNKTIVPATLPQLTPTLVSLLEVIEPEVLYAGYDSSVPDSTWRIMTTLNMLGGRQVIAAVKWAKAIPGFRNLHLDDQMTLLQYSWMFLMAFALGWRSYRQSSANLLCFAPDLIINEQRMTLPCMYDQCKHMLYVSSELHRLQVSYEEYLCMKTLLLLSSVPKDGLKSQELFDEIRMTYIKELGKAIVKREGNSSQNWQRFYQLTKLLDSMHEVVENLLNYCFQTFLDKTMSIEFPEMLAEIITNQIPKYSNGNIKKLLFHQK
Chain of Lysosomal acid glucosylceramidase (Homo sapiens) (P04062 whole entry, looked up): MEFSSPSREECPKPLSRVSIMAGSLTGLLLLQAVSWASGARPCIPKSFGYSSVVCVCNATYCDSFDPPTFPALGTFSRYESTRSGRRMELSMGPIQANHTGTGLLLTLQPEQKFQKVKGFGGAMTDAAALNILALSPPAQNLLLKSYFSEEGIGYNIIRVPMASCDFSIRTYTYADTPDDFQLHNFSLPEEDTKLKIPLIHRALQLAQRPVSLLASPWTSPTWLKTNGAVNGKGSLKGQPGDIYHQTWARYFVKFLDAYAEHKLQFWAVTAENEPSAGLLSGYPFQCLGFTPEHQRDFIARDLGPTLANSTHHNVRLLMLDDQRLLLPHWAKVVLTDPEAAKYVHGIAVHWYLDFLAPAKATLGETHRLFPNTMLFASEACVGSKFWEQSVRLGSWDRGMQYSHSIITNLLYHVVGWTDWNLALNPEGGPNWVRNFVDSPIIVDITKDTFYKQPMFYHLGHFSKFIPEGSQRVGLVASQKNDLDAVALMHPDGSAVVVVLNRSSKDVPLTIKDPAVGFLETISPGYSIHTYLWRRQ
Chain of Cytochrome P450 1A2 (Homo sapiens) (P05177 whole entry, looked up): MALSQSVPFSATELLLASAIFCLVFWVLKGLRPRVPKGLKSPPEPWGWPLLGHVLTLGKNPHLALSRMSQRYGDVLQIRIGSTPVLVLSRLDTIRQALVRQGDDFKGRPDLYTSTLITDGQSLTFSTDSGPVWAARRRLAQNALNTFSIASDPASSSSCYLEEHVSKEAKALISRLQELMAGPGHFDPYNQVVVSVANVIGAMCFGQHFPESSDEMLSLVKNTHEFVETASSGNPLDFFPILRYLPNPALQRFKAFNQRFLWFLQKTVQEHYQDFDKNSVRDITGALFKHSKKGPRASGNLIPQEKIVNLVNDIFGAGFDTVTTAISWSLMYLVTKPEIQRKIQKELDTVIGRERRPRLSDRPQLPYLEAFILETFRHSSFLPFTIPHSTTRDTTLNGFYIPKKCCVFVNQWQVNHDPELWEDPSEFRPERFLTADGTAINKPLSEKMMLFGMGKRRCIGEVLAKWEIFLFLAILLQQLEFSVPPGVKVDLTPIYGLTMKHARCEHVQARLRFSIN
Chain of Cytochrome P450 2C9 (Homo sapiens) (P11712 whole entry, looked up): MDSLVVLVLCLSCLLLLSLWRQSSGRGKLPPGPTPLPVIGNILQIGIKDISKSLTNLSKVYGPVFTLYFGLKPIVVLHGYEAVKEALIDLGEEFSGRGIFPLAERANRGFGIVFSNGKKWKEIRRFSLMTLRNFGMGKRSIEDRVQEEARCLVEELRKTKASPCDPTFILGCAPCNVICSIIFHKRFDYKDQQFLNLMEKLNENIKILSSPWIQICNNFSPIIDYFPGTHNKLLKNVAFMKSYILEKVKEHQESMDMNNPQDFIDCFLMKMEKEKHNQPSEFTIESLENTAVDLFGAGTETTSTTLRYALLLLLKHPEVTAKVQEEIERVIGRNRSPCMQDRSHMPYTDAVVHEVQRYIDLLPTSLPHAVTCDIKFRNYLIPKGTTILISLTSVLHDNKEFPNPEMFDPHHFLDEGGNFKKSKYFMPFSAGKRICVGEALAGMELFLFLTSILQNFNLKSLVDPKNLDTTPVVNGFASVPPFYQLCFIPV
Chain of Cytochrome P450 2D6 (Homo sapiens) (P10635 whole entry, looked up): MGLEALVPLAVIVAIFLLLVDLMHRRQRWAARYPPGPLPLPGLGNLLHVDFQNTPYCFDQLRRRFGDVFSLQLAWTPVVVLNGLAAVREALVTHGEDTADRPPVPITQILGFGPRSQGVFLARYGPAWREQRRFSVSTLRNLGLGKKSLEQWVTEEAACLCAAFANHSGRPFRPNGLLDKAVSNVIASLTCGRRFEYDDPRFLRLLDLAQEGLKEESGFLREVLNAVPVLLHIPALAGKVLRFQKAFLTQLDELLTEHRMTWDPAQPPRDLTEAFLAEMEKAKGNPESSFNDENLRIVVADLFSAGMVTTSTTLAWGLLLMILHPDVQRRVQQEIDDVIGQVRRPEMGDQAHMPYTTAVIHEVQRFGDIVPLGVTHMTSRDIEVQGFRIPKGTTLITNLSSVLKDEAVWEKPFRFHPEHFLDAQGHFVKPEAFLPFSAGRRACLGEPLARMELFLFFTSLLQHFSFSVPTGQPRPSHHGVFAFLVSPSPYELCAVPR
Chain of Cytochrome P450 3A4 (Homo sapiens) (P08684 whole entry, looked up): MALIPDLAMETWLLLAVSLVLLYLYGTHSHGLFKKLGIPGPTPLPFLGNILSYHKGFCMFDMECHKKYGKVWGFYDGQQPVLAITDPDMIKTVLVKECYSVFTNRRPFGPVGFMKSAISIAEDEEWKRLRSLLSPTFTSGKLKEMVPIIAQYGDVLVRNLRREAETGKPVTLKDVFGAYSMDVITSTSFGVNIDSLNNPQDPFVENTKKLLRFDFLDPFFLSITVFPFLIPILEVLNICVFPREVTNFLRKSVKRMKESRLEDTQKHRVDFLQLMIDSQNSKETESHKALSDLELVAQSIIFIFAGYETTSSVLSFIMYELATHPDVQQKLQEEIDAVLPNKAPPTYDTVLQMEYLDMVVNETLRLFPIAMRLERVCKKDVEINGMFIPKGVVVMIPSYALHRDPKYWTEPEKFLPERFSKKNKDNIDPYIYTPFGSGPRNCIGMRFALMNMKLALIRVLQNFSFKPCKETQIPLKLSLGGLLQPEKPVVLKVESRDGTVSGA

CN1CCCC2(CCN(C(=O)c3cccc(F)c3)CC2)C1
10.1%: max response [11, 14]
7.52%: max response [11, 13]
inactive: Potency [1] > 11.4 µM | activity change, negative = inhibition [2] -7.14% | activity, negative = inhibition [4] 6.64% | Potency [5] > 46 µM | Potency [6] | Potency [7] | Potency [9] | Potency [10] | activity change, negative = inhibition [11] 0.413% | outcome [12]
active: Potency [3] 31.6 µM | Potency [8] 20 µM

O=C(c1csnn1)N1CCC2(CC1)CCN(C(c1ccccc1)c1ccccc1)CC2
2.32%: max response [11, 14]
inactive: Potency [1] > 11.4 µM | activity change, negative = inhibition [2] -5.85% | Potency [3] | activity, negative = inhibition [4] 4.86% | Potency [5] > 46 µM | Potency [6] | Potency [7] | activity change, negative = inhibition [11] -2.09% | outcome [12]
3.93%: max response [11, 13]

O=C(c1cccc(F)c1)N1CCC2(CCCN(Cc3ccccc3)C2)CC1
12%: max response [11, 14]
20.2%: max response [11, 13]
inactive: Potency [1] > 11.4 µM | activity change, negative = inhibition [2] 1.11% | Potency [3] | activity, negative = inhibition [4] -5.98% | Potency [5] > 46 µM | Potency [6] | Potency [7] | activity change, negative = inhibition [11] -8.15% | outcome [12]

CC(C)CN1CCC2(CC1)CCN(C(=O)c1cccn1C)CC2
-5.62%: max response [11, 13]
-4.46%: max response [11, 14]
inactive: Potency [1] > 11.4 µM | activity change, negative = inhibition [2] -13.5% | Potency [3] | activity, negative = inhibition [4] -4.86% | Potency [5] > 46 µM | Potency [6] | Potency [7] | activity change, negative = inhibition [11] 0.342% | outcome [12]

Cc1noc(C)c1C(=O)N1CCC2(CCCN(Cc3ccc(C#N)cc3)C2)CC1
33.4%: max response [11, 14]
inactive: Potency [1] > 11.4 µM | activity change, negative = inhibition [2] 4.42% | Potency [3] | activity, negative = inhibition [4] 3.17% | Potency [5] > 46 µM | Potency [6] | Potency [7] | activity change, negative = inhibition [11] 6.31% | outcome [12]
22.7%: max response [11, 13]

CS(=O)(=O)N1CCC2(CCN(c3ccncc3)CC2)CC1
inactive: Potency [1] > 11.4 µM | activity change, negative = inhibition [2] -13.1% | activity, negative = inhibition [4] 0.543% | Potency [5] > 46 µM | Potency [6] | Potency [7] | activity change, negative = inhibition [11] 3.83% | outcome [12]
active: Potency [3] 12.6 µM
7.45%: max response [11, 13]
13.6%: max response [11, 14]

COCC(=O)N1CCC2(CCN(Cc3ccccc3OC)CC2)CC1
-24%: max response [11, 14]
-22.5%: max response [11, 13]
inactive: Potency [1] > 11.4 µM | activity change, negative = inhibition [2] -3.62% | Potency [3] | activity, negative = inhibition [4] -4.34% | Potency [5] > 46 µM | Potency [6] | Potency [7] | activity change, negative = inhibition [11] -2.32% | outcome [12]
